From PubChem BioAssay (NCI)
Compounds without any hit were thinned out: in the full panel of roughly 83,000, 20% have a hit.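 Note: values are percent growth. 100 is the growth of untreated cells, values between 100 and 0 indicate rising inhibition; between -100 and 0 indicates cell death.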 Unmarked numbers belong to inactive results. The source made the active and inactive calls. The calls were made as follows: active = growth percent below 10; inactive = the rest.

system: BT-549 breast; test: NCI-60 one-dose screen, 48 h (100 = growth as untreated, 0 = no growth, -100 = all killed); settings: 10 µM

Row | Compound | growth
1 | O=C(Nc1cccc(C(F)(F)F)c1)c1cncc(C#Cc2cnc3cccnn23)c1 | 15.4%
2 | CCOc1ccc(/C=N/NC(=O)Cn2nc(Cc3ccccc3)c3onc(C)c3c2=O)cc1 | 6.06% (active)
3 | COc1cc(/C=C/C(=O)c2ccc(C(F)(F)F)cc2)ccc1Oc1nc(Nc2ccc(F)cc2)nc(N(C)C)n1 | 90.9%
4 | CC(=O)c1cc(C(=O)N2c3ccccc3Sc3ccccc32)n2ccc(C)cc12 | 16%
5 | CC1(C)CC[C@]2(C(=O)N3CCOCC3)CC[C@]3(C)C(=CC[C@@H]4[C@@]5(C)CC[C@H](NCO)C(C)(C)[C@@H]5CC[C@]43C)[C@H]2C1 | -92.2% (active)
6 | COC[C@@H](CC(C)C)N=C1NC(=O)/C(=C/c2ccc3ncsc3c2)N1 | -10.9% (active)
7 | CN1CCN(Cc2ccc(C(=O)Nc3cccc(Nc4ccc5c(O)cccc5n4)c3)cc2C(F)(F)F)CC1 | -58.4% (active)
8 | O=C(Nc1nc2ccc([N+](=O)[O-])cc2s1)Nc1ccccc1I | -18.9% (active)
9 | CN1CCCN(Cc2ccc(C(=O)Nc3cccc(Nc4ccc5cc(O)ccc5n4)c3)cc2C(F)(F)F)CC1 | 98%
10 | COc1ccc(N2N=C(c3ccc4c(c3)OCCO4)CC2c2cccc(NC(=O)CCCNS(=O)(=O)c3ccc(F)cc3)c2)cc1 (stereo not drawn) | 78.3%
11 | CC(=O)Nc1ccc(-n2cnc3cc(-c4ccc(O)cc4)ccc32)cc1F | 60.3%
12 | O=C1NC(=NC2CCCCCC2)N/C1=C\c1ccc2ncoc2c1 | 9.37% (active)
13 | COC1=C[C@@]23CCC(=O)N2CCc2cc4c(cc2[C@H]3[C@H]1OC(=O)C(C)(C)O)OCO4 | 98.9%
